# Records with an inconclusive call do not appear. A call without a number means that no potency is given here. Calls of active or inactive are those of the source. Unless noted, the call rests on the fitted dose curve; in most records, active means well fitted curve in the direction sought with a large enough effect; inconclusive means small, poorly fitted or top-dose-only effect, or another doubt; inactive means no such curve, though single readings can be large; an effect the other way counts as inactive or inconclusive.
# Tests used:
# [1] = qHTS Assay for Identification of Small Molecule Antagonists for NFkB Signaling Pathway (AID 895; active means well fitted inhibition curve with a large enough effect in the signal ratio, with a control signal flat, not every such curve was filed as active; the % refers to the signal ratio)
# Outline: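 Beta-lactamase reporter read-out (460 and 530 nm emission ratio, 405 nm excitation, 2 hrs substrate loading RT) after 5 hr stimulation with 10 pM TNF alpha in compound-treated NFkB-bla ME-180 cells in low-serum medium.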
# [2] = qHTS Assay for Identification of Small Molecule Antagonists for Thrombopoietin (TPO) Signaling Pathway (AID 918); settings: TPO-dependent cell signaling reporter, antagonist mode; further: potency means the concentration at half of the fitted maximal effect; nearly all actives have a fitted effect of over 60% in size
# Outline: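 Antagonist mode at EC50 TPO (26 pM) in IL-3-free medium; murine Ba/F3 cells with human TPO receptor and GPIIb-promoter luciferase, 24 hrs at 37 C before luminescent detection.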
# [3] = target: Muscarinic acetylcholine receptor M1 (Rattus norvegicus) (UniProt P08482); test: qHTS Assay for Antagonists of Acetylcholine Muscarinic M1 Receptor: Kinetic Measurement of Intracellular Calcium Response (AID 943);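 further: Fluo-4 calcium signal as peak divided by basal fluorescence over 4 min; series mostly up to about 35 µM; nearly all actives have a fitted effect of over 75% in size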
# Outline: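 Quantitative HTS in CHO-M1 (rat receptor) cells: 10 min compound exposure ahead of 100 nM carbachol, Fluo-4 fluorescence followed 4 min, value expressed as peak-to-basal ratio.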
# [4] = target: Muscarinic acetylcholine receptor M1 (Rattus norvegicus) (UniProt P08482); test: qHTS Assay for Antagonists of Acetylcholine Muscarinic M1 Receptor: Measurement of IP-One Response (AID 944); further: nearly all actives have a fitted effect of over 75% in size
# Outline: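 Antagonism was measured as loss of carbachol-driven (EC80) IP1 accumulation in CHO cells carrying rat M1, using a homogeneous IP-One TR-FRET kit read at 620 and 665 nm.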
# Chain of Muscarinic acetylcholine receptor M1 (Rattus norvegicus) (P08482 whole entry, looked up): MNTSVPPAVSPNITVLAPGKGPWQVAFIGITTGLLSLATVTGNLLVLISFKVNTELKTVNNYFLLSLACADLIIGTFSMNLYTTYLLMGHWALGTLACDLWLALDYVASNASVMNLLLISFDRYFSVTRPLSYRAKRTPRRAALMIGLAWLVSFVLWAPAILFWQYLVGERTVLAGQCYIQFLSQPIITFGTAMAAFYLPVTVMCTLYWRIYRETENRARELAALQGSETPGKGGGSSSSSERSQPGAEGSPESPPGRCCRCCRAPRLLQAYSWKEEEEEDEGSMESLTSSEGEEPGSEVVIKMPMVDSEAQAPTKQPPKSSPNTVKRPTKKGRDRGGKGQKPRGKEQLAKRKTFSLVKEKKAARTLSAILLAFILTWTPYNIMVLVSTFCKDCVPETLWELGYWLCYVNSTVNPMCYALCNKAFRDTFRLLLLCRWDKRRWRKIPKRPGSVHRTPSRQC
structure (smiles),measurement,setting,value
FC(F)(F)c1cc(CO[C@@H]2CCCN[C@H]2c2ccccc2)cc(C(F)(F)F)c1,Potency,[1],inactive
same,Potency,[2],10 µM (active)
same,Potency,[3],inactive
same,Potency,[4],inactive

# — PubChem BioAssay (NCATS)
